Measured values: ChEMBL document CHEMBL1961873, “Compounds: GSK PKIS; Assays: Nanosyn kinase panel” (2012)
Values joined by “and” are separate entries in the source; they are usually repeats but may differ in a detail not shown here. Equal entries are not always repeated.

Experiments:
[1] = target: Dual specificity protein kinase CLK3 (Homo sapiens) (UniProt P49761); conditions: at 1 µM;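 note: each value is the mean inhibition of CLK3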
[2] = target: Dual specificity tyrosine-phosphorylation-regulated kinase 1A (Homo sapiens) (UniProt Q13627); conditions: at 0.1 µM
[3] = target: Dual specificity tyrosine-phosphorylation-regulated kinase 1A (Homo sapiens) (UniProt Q13627); conditions: at 1 µM
[4] = target: Dual specificity tyrosine-phosphorylation-regulated kinase 1B (Homo sapiens) (UniProt Q9Y463); conditions: at 0.1 µM
[5] = target: Dual specificity tyrosine-phosphorylation-regulated kinase 1B (Homo sapiens) (UniProt Q9Y463); conditions: at 1 µM
[6] = target: T1, Dual specificity tyrosine-phosphorylation-regulated kinase 2 (Homo sapiens) (UniProt Q92630); conditions: at 0.1 µM
T1 sequence (whole entry): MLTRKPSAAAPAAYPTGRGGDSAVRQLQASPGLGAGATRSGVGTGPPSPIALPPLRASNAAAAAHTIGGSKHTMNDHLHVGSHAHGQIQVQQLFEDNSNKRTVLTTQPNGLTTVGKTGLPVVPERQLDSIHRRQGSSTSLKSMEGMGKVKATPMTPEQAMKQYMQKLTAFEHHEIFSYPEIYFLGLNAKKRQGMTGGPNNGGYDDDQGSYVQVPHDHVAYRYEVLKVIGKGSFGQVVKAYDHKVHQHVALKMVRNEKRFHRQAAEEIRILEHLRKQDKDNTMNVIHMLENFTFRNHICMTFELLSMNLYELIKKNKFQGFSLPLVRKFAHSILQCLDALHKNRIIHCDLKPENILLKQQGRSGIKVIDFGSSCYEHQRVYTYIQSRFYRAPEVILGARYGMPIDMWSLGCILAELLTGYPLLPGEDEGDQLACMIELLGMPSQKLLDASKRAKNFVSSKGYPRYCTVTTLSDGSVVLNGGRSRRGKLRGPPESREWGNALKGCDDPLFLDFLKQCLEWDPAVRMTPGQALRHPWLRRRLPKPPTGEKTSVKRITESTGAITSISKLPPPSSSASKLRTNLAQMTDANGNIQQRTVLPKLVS

[7] = target: T1, Dual specificity tyrosine-phosphorylation-regulated kinase 2 (Homo sapiens); conditions: at 1 µM
[8] = target: Glycogen synthase kinase-3 alpha (Homo sapiens) (UniProt P49840); conditions: at 0.1 µM
[9] = target: Glycogen synthase kinase-3 alpha (Homo sapiens) (UniProt P49840); conditions: at 1 µM
[10] = target: Glycogen synthase kinase-3 beta (Homo sapiens) (UniProt P49841); conditions: at 0.1 µM
[11] = target: Glycogen synthase kinase-3 beta (Homo sapiens) (UniProt P49841); conditions: at 1 µM
[12] = target: Homeodomain-interacting protein kinase 1 (Homo sapiens) (UniProt Q86Z02); conditions: at 0.1 µM
[13] = target: Homeodomain-interacting protein kinase 1 (Homo sapiens) (UniProt Q86Z02); conditions: at 1 µM
[14] = target: T2, Homeodomain-interacting protein kinase 4 (Homo sapiens) (UniProt Q8NE63); conditions: at 0.1 µM
T2 sequence (whole entry): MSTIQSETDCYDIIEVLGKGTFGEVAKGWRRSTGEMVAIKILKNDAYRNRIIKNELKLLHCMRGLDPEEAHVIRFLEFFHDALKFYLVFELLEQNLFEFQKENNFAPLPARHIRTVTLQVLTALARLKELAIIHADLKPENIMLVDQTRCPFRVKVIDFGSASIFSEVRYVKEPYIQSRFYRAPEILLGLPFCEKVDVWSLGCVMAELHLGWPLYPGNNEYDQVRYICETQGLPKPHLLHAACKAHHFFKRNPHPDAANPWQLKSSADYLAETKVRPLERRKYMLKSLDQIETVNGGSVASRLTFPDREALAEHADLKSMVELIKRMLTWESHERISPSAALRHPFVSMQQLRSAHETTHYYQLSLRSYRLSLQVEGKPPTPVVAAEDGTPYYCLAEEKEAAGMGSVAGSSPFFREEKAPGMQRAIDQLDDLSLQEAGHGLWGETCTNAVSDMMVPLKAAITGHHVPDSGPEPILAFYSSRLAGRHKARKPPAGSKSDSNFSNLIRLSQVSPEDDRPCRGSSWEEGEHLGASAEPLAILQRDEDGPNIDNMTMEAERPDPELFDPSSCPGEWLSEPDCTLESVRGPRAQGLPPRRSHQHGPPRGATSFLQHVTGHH

[15] = target: T2, Homeodomain-interacting protein kinase 4 (Homo sapiens); conditions: at 1 µM
[16] = target: Mitogen-activated protein kinase 9 (Homo sapiens) (UniProt P45984); conditions: at 0.1 µM
[17] = target: Mitogen-activated protein kinase 9 (Homo sapiens) (UniProt P45984); conditions: at 1 µM
[18] = target: Mitogen-activated protein kinase 1 (Homo sapiens) (UniProt P28482); conditions: at 0.1 µM
[19] = target: Mitogen-activated protein kinase 1 (Homo sapiens) (UniProt P28482); conditions: at 1 µM
[20] = target: Mitogen-activated protein kinase 3 (Homo sapiens) (UniProt P27361); conditions: at 0.1 µM;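 note: each value is a mean inhibition figure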
Chain of Mitogen-activated protein kinase 3 (Homo sapiens) (P27361 whole entry): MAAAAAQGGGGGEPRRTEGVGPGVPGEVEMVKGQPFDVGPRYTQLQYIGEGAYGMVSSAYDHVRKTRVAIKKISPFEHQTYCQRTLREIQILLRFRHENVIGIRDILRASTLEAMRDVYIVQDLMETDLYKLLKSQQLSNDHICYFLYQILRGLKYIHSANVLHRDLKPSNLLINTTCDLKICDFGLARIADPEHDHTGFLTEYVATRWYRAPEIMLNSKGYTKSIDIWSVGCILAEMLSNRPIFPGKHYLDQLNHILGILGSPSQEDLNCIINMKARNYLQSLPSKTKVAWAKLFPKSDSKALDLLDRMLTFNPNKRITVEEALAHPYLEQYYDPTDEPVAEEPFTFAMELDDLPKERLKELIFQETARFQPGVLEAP

Chain of Dual specificity tyrosine-phosphorylation-regulated kinase 1B (Homo sapiens) (Q9Y463 whole entry, looked up): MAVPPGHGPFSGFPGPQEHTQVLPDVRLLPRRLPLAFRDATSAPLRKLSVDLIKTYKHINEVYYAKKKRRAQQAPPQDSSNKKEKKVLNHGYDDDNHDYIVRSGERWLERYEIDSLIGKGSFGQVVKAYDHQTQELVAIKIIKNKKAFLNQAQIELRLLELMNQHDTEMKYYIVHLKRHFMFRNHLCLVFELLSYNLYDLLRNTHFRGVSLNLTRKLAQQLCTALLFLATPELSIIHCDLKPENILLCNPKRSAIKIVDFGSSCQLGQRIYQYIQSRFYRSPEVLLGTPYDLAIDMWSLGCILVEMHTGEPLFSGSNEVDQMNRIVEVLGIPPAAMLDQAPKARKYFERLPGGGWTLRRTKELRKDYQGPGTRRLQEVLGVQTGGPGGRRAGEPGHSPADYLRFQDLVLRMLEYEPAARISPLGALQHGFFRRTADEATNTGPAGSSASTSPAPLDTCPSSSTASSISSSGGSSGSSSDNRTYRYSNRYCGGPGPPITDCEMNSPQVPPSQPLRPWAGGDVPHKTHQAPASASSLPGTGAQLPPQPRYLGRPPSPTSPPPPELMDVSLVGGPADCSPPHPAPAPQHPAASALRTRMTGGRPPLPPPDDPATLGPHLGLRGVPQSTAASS
Chain of Glycogen synthase kinase-3 beta (Homo sapiens) (P49841 whole entry, looked up): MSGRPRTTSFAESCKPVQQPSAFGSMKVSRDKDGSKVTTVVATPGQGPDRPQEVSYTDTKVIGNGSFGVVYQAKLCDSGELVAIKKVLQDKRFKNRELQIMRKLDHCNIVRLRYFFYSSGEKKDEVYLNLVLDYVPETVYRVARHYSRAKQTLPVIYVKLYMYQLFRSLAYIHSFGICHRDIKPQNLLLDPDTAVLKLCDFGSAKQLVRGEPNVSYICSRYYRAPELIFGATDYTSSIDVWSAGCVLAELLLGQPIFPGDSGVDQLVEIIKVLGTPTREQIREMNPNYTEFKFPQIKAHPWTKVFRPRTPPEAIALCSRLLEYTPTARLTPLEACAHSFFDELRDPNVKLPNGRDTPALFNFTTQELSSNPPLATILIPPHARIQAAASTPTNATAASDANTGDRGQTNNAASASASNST
Chain of Mitogen-activated protein kinase 1 (Homo sapiens) (P28482 whole entry): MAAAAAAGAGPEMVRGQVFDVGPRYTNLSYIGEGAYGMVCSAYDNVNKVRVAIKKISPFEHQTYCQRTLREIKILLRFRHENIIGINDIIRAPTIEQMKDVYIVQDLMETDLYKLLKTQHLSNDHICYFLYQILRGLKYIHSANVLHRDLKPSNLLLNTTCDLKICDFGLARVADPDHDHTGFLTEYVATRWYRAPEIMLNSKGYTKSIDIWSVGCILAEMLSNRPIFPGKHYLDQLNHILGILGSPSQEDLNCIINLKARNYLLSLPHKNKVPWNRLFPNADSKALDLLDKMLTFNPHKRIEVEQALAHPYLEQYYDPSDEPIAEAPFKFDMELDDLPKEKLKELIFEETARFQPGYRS
Chain of Mitogen-activated protein kinase 9 (Homo sapiens) (P45984 whole entry, looked up): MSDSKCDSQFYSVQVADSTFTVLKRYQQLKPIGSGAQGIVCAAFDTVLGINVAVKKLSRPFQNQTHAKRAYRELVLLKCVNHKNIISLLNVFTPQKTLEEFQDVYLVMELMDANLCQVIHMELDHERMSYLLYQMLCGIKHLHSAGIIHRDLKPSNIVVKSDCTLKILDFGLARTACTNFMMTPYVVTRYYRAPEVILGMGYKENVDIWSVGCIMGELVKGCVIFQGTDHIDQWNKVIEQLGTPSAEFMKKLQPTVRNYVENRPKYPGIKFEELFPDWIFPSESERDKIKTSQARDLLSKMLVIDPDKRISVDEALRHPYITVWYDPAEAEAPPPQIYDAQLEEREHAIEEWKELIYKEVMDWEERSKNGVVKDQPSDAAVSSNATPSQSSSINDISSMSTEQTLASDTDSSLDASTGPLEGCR
Chain of Glycogen synthase kinase-3 alpha (Homo sapiens) (P49840 2-483 limits assumed): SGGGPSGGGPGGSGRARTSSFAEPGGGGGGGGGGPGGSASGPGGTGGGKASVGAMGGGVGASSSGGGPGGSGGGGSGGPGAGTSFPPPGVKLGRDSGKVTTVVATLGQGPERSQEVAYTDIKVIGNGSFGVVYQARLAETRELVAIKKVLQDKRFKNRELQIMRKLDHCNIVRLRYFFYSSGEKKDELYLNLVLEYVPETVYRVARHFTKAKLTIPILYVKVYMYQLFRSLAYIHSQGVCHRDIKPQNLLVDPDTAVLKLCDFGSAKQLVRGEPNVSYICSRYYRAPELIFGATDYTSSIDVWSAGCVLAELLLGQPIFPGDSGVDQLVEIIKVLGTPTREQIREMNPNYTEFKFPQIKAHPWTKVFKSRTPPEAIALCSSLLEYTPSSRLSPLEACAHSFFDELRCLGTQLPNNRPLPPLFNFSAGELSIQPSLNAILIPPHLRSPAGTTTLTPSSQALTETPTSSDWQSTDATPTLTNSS
Chain of Dual specificity protein kinase CLK3 (Homo sapiens) (P49761 whole entry, looked up): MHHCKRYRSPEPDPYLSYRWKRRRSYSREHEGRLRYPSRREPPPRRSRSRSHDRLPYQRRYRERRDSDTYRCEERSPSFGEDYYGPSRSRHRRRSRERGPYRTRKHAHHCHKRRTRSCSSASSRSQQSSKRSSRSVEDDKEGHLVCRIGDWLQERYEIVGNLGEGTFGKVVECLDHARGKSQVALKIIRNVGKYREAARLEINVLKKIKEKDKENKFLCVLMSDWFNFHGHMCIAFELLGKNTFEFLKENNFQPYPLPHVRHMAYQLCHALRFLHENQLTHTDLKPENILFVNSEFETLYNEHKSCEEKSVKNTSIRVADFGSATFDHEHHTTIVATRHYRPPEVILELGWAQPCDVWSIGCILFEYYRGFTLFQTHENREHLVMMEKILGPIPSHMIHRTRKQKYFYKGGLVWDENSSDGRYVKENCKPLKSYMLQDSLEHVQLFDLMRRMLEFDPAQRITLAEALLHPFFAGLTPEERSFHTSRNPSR
Chain of Homeodomain-interacting protein kinase 1 (Homo sapiens) (Q86Z02 whole entry, looked up): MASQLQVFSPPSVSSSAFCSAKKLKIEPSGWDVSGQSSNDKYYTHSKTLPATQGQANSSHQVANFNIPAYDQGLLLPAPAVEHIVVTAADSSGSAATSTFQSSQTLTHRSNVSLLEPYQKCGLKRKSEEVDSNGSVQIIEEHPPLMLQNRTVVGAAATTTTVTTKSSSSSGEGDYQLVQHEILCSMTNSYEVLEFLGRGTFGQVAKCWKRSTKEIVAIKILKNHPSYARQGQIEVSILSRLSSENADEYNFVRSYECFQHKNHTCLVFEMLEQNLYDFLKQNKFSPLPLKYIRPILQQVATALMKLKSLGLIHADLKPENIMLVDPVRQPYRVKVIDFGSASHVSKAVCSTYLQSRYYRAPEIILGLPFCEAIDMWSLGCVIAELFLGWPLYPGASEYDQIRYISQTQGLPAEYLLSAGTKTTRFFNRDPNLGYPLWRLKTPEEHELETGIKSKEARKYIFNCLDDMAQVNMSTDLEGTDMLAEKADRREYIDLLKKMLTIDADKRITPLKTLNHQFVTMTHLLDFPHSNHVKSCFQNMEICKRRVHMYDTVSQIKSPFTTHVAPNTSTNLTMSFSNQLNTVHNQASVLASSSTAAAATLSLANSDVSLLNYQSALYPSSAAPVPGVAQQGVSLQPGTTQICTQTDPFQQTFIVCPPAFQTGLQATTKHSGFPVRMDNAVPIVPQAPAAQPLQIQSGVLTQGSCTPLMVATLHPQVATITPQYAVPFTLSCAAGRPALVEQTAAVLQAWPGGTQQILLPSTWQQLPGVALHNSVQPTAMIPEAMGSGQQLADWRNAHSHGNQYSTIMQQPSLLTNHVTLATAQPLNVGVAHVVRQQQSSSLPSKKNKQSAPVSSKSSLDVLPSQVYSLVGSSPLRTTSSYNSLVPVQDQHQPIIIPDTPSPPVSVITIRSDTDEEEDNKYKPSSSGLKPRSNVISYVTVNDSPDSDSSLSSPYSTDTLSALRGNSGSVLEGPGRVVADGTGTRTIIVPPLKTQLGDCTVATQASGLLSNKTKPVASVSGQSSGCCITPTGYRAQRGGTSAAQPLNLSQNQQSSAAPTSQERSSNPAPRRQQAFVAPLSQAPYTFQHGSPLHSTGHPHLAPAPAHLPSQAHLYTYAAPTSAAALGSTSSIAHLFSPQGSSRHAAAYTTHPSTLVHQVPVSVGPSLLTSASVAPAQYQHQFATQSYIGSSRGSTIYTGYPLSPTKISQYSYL

SMILES | inhibition [1] | inhibition [2] | inhibition [3] | inhibition [4] | inhibition [5] | inhibition [6] | inhibition [7] | inhibition [8] | inhibition [9] | inhibition [10] | inhibition [11] | inhibition [12] | inhibition [13] | inhibition [14] | inhibition [15] | inhibition [16] | inhibition [17] | inhibition [18] | inhibition [19] | inhibition [20]
COc1cccc(Nc2nccc(-c3cnn4ncccc34)n2)c1 | 65.3% | 77.4% | 88.3% | 81.5% | 90% | 5.88% | 37.6% | 60.7% | 79.5% | 59.7% | 79% | 88.9% | 92.6% | 56.4% | 87.3% | 9.47% | 46.2% | 2.75% | 26.5% | 1.68%
CC1=C(C(=O)Nc2ccc3[nH]ncc3c2)C(c2ccc(F)cc2)N=C(c2ccc(C(F)(F)F)nc2)N1 (stereo not given) | 2.08% | 1.92% | 2.39% | 1.23% | 1.37% | 1.37% | 1.27% | 1.54% | 4.37% | 1.95% | 4.71% | 0.16% | 2.28% | 0.68% | 1.53% | 1.61% | 4.98% | -1.73% | 3.17% | 1.81%
Nc1nonc1-c1nc2cnccc2n1C1CC1 | 2.54% and -2.2% | 22% and 20.1% | 65.5% and 61.9% | 13.7% and 10.7% | 55.7% and 52.9% | 4.16% and 3.22% | 19.6% and 19.7% | 25% and 21.2% | 70.2% and 63.7% | 21.5% and 17.6% | 68.1% and 62.1% | 0.55% and 0.39% | 17.3% and 12.3% | 3.8% and -0.76% | 11.1% and 7.82% | 3.59% and 0.44% | 6.52% and 2.72% | 3.14% and 2.36% | 7.51% and 3.94% | 4.9% and 2.96%
CN1CCN(Cc2ccc(-c3cc4ncnc(Nc5ccc(OCc6cccc(F)c6)c(Cl)c5)c4s3)o2)CC1 | 0.78% and 2.08% | 2.29% and 3.65% | 3.25% and 6.67% | -1.48% and 1.67% | -0.65% and 3.95% | 2.17% and 3.19% | 1.22% and 4.53% | 4.34% and 12.6% | 3.93% and 13.7% | 2.82% and 10.6% | 4.12% and 11.3% | -3.31% and 2.8% | 0.3% and 2.78% | -0.43% and 2.01% | 0.76% and 4.59% | 0.58% and 7.12% | 2.65% and 8.42% | 9.37% and 6.21% | 4.78% and 9.62% | 2.39% and 7.04%
COC(=O)Nc1nc2cc(Oc3ccc(NC(=O)Nc4ccccc4)cc3)ccc2[nH]1 | 2% | 0.64% | 2.92% | -0.93% | 1.92% | 0.59% | 0.89% | 4.23% | 8.26% | 3.5% | 8.21% | 0.47% | 2.14% | 3.11% | 2.22% | 3.28% | 3% | 4.54% | 2.22% | 4.71%
CN1CCC(n2cnc(-c3ccc(F)cc3)c2-c2ccnc(NCCO)n2)CC1 | 3.15% | 3.36% | 3.78% | -0.1% | 1.43% | 2.57% | 3.9% | 3.17% | 5.09% | 3.17% | 7.21% | 3.91% | 7.67% | 2.19% | 4.16% | 8.58% | 37.3% | 2.94% | 6.12% | 3.9%
Fc1cccc(COc2ccc(Nc3ncncc3C#Cc3ccccc3)cc2Cl)c1 | 2.05% | 2.88% | 5.18% | 0.4% | 1.45% | 3.74% | 4.05% | 3.26% | 4.91% | 2.3% | 6.26% | 3.88% | 4.2% | 1.31% | 1.7% | 2.97% | 7.96% | 5.17% | 4.95% | 4.94%
CS(=O)(=O)Nc1ccc(-c2cc(-c3ccccc3)cc(C(N)=O)c2N)cc1 | -0.57% | 0.57% | 4.13% | 0.32% | 1.12% | 0.61% | 2.18% | 1.48% | 3.56% | 0.94% | 3.26% | -3.53% | 2.26% | 0.57% | 2.28% | 0.94% | 1.19% | 4.56% | 2.91% | 2.82%
CNC(=O)c1sc(-n2cnc3cc(OC)c(OC)cc32)cc1OCc1ccccc1C(F)(F)F | -0.08% | 1.4% | 2.18% | -0.95% | 0.23% | 2.15% | 1.34% | 2.13% | 5.93% | 1.12% | 3.56% | -0.45% | -1.76% | 1.98% | 7.08% | 2.65% | 4.22% | 5.45% | 6.09% | 3.11%
c1cnn2ncc(-c3ccnc(NCCCN4CCOCC4)n3)c2c1 | 0.72% | 6.3% | 33.9% | 6.84% | 40.3% | 1.99% | 5.39% | 2.46% | 13.1% | 1.44% | 13% | -1.15% | 6.02% | -0.89% | 3.35% | 3.34% | 5.01% | 2.95% | 4.35% | 2.48%
COc1cccc(-n2ncc3c(N/N=C/c4ccc(C(=O)NCCN(C)C)cc4)ncnc32)c1 | 31.7% | 38.1% | 71.6% | 17.8% | 57.1% | 20.9% | 66.3% | 71.9% | 82.7% | 66.3% | 79.4% | 47% | 78.8% | 49.5% | 75.8% | 2.47% | 3.96% | 1.34% | 4.38% | 3.11%
CCOc1ccc2c(-c3ccnc(Nc4cc(OC)cc(C(F)(F)F)c4)n3)cnn2n1 | 21.8% | 5.33% | 21.6% | 8.29% | 38.8% | 1.12% | 5.62% | 9.42% | 30.3% | 9.12% | 28% | 20.1% | 61.9% | 4.81% | 24.3% | 1.36% | 5.36% | 0.19% | 0.63% | 0.36%
O=C(O[C@H]1CN[C@H](C#Cc2cc3ncnc(Nc4ccc5c(cnn5Cc5ccccc5)c4)c3s2)C1)N1CCOCC1 | -0.49% | -4.04% | -3.74% | -1.09% | -0.85% | -0.74% | -3.59% | 1.95% | 3.19% | 1.44% | 3.77% | -3.77% | -1.24% | -1.27% | -0.32% | 0.01% | 0.13% | 0.84% | -0.13% | -0.77%
